Laboratory results as given in PubChem BioAssay (NCI).
Compounds without any hit were thinned out: in the full panel of roughly 83,000, 20% have a hit.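 Step 1: grow cells in 96-well plates. Step 2: add test compound at a single concentration. Step 3: incubate 48 h. Step 4: record percent growth.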 Active and inactive are the calls of the source. How the source made its calls: active means growth percent below 10; inactive means the rest.

Tests used:
Assay in all cases: NCI-60 one-dose screen, 48 h (100 = growth as untreated, 0 = no growth, -100 = all killed)
Conditions in all cases: 10 µM unless noted
[1] = system: NCI-H23 lung
[2] = system: NCI-H226 lung
[3] = system: NCI-H322M lung
[4] = system: HOP-62 NSCLC
[5] = system: NCI-H460 lung
[6] = system: HOP-92 NSCLC
[7] = system: NCI-H522 lung
[8] = system: A549/ATCC NSCLC
[9] = system: 786-0 renal
[10] = system: COLO 205 colon

Measured: growth

C=C1C(=O)O[C@H]2[C@H]1CC/C(COC(=O)c1cccnc1)=C\CC[C@@]1(C)O[C@@H]21
inactive: [1] 79% | [2] 78.5% | [3] 104% | [4] 85.2% | [5] 84.8% | [6] 49.2% | [7] 28.7% | [8] 80.1% | [9] 63.8% | [10] 52.9%

COc1ccc2c(c1)OC13Oc4cc(OC)ccc4C=C1CCCCC3=C2
inactive: [1] 91.6% | [2] 88.4% | [3] 105% | [4] 99.3% | [5] 94.4% | [6] 80.7% | [7] 66.2% | [8] 73.8% | [9] 87.2% | [10] 101%

COc1cc(C(=O)N2CCN(c3ccccc3OC)CC2)c(NC(=O)c2cnccn2)cc1OCc1ccccc1
inactive: [1] 77.9% | [2] 88.3% | [3] 69.4% | [4] 84.9% | [5] 121% | [6] 10.7% | [7] 73.7% | [8] 91.8% | [9] 87.3% | [10] 99.4%

COc1ccc(C(=S)c2cc(OC)c(OC)c(OC)c2)cc1OC(=O)CCl
active: [5] 7.23%
inactive: [1] 31.4% | [2] 103% | [3] 42.4% | [4] 30.9% | [6] 54.8% | [7] 12.9% | [8] 21.2% | [9] 27.4% | [10] 16.7%

C=C1C(=O)O[C@H]2[C@H]1CC/C(COC(=O)Nc1nc3ccccc3[nH]1)=C\CC[C@@]1(C)O[C@@H]21
active: [7] -27.2%
inactive: [1] 70.9% | [2] 79.8% | [3] 105% | [4] 89.9% | [5] 91.4% | [6] 50.4% | [8] 95.5% | [9] 80% | [10] 17.3%

CC1CCCN(CCCCCOc2ccc3oc4ccccc4c(=O)c3c2)C1 (stereo not given)
inactive: [1] 75% | [2] 104% | [3] 76.9% | [4] 91.3% | [5] 75.5% | [6] 90.2% | [7] 67.4% | [8] 68.7% | [9] 69.8% | [10] 36.1%

O=C(CCCC(=O)Nc1ccc(-n2nnc3cc(Cl)c(Cl)cc32)cc1)Nc1ccc(-n2nnc3cc(Cl)c(Cl)cc32)cc1
inactive: [1] 40.2% | [2] 49.9% | [3] 59.9% | [4] 28% | [5] 14.9% | [6] 77.6% | [7] 37.4% | [8] 34% | [9] 49.6% | [10] 72.2%

CN1C(=O)c2cc(Cl)nc3c(NC(=O)c4cccc(Cl)c4)c(Cl)c(NC(=O)c4cccc(Cl)c4)c1c23
inactive: [1] 18.7% | [2] 23.6% | [3] 28.3% | [4] 17.4% | [8] 83.8% | [9] 41.6%
active: [5] 2.82% | [6] -38.4% | [7] -54.6% | [10] 1.5%

COc1cc(/C=C/C(=O)/C=C/c2cc3ccc(Cl)cc3n(Cc3ccccc3)c2=O)ccc1O
active: [1] -20.6% | [2] -6.08% | [4] -6.74% | [5] -29.1% | [6] -5% | [7] -37.6% | [8] -3.99% | [9] -55.7% | [10] 7.89%
inactive: [3] 23.9%

COc1cc2c(Nc3ccc(NC(=O)Nc4ccc(Cl)c(C(F)(F)F)c4)c(Cl)c3)ncnc2cc1OCCCN1CCN(C)CC1
inactive: [1] 17.2% | [2] 73.9% | [3] 11.3% | [6] 27% | [8] 20.8%
active: [4] -15% | [5] -70.4% | [7] -60.4% | [9] 6.31% | [10] -43.2%

C=C(C)[C@@H]1CC[C@]2(C(=O)O)CC[C@]3(C)[C@H](CC[C@@H]4[C@@]5(C)C[C@@H](CC#Cc6ccccc6C)C(=O)C(C)(C)[C@@H]5CC[C@]43C)[C@@H]12
active: [7] -4.68% | [10] -7.56%
inactive: [1] 18.2% | [2] 23.7% | [3] 36.4% | [4] 32.5% | [5] 16% | [6] 38.1% | [8] 26.7% | [9] 34.4%

Nc1c(C(=O)Nc2ccccc2)sc2nc3c(cc12)CN(C(=O)OCc1ccccc1)CC3
inactive: [1] 62.6% | [2] 82.7% | [3] 70% | [4] 44.4% | [5] 34% | [6] 52.4% | [7] 35.6% | [8] 50.2% | [9] 50% | [10] 55.3%

Nc1c(C(=O)Nc2ccccn2)sc2nc3c(cc12)CCCCCC3
inactive: [1] 41% | [2] 42.1% | [3] 33% | [4] 17.8% | [6] 30.8% | [8] 14.1% | [9] 10.7%
active: [5] 6.37% | [7] 6.47% | [10] 8.74%

OCCNc1nc(NCCO)nc(Nc2ccc(C3=NN(c4ccc(Cl)cc4)C(c4ccc(Cl)cc4)C3)cc2)n1 (stereo not given)
inactive: [1] 70.4% | [2] 104% | [3] 50.7% | [4] 47.2% | [5] 36.2% | [6] 81.9% | [7] 63.9% | [8] 50.9% | [9] 16.7% | [10] 65.5%

O=C(Nc1ccccc1)NS(=O)(=O)c1c[nH]c(=S)[nH]c1=O
inactive: [1] 92.3% | [2] 105% | [3] 104% | [4] 72.4% | [5] 106% | [6] 115% | [7] 60.7% | [8] 80.7% | [9] 95.7% | [10] 96.5%

OCCNc1nc(NCCO)nc(Nc2ccc(C3=NN(c4cc(Cl)cc(Cl)c4)C(c4ccccc4)C3)cc2)n1 (stereo not given)
inactive: [1] 50.1% | [2] 96.2% | [3] 57.6% | [4] 29.1% | [5] 23.7% | [6] 72.1% | [7] 48.1% | [8] 35.9% | [9] 40.3% | [10] 34.4%

O=[N+]([O-])c1ccc(N=Nc2c(O)c(N=Nc3cc([N+](=O)[O-])cc([N+](=O)[O-])c3O)cc(N=Nc3cc(S(=O)(=O)O)cc4cc(S(=O)(=O)O)cc(O)c34)c2O)cc1
inactive: [1] 96.4% | [2] 113% | [3] 89.3% | [4] 98.6% | [5] 105% | [6] 101% | [7] 86.6% | [8] 102% | [9] 103% | [10] 108%

CS(=O)(=O)O[C@@H]1C(=O)N(c2cc3c4ccccc4ccc3c3ccccc23)[C@H]1c1ccc(F)cn1
active: [7] -19.9%
inactive: [1] 49.5% | [2] 63.2% | [3] 67% | [4] 35.2% | [5] 16.4% | [6] 57% | [8] 47.1% | [9] 26.2% | [10] 48.4%

COc1cc(C)ccc1Oc1nc(Nc2ccc(N3CCOCC3)cc2)ncc1N=Cc1cc(C(F)(F)F)cc(C(F)(F)F)c1
inactive: [1] 70.4% | [2] 55.4% | [3] 79.7% | [4] 61.1% | [5] 44.6% | [6] 67.8% | [7] 27.3% | [8] 70% | [9] 76.6% | [10] 68.3%

O=C(CN1N=C(c2ccc(F)cc2)CCC1=O)Nc1nccs1
inactive: [1] 103% | [2] 110% | [3] 100% | [4] 98.9% | [5] 97.7% | [6] 86.6% | [7] 83.2% | [8] 77.8% | [9] 103% | [10] 113%

COc1cc(C2=NN(C=O)C(c3cccc(Nc4ccnc5cc(C(F)(F)F)ccc45)c3)C2)cc(OC)c1OC (stereo not given)
inactive: [1] 59.9% | [2] 64.3% | [3] 66.2% | [4] 70.1% | [5] 44% | [6] 29.1% | [7] 53.1% | [8] 49% | [9] 63.3% | [10] 56.8%

COc1ccc(-c2nnc(N3CCN(C(=O)CN4CCN(c5ccc(OC)cc5)CC4)CC3)nc2-c2ccc(OC)cc2)cc1
inactive: [1] 21.4% | [3] 32.6% | [5] 29.3% | [8] 59.1% | [9] 26.3% | [10] 19%
active: [2] -81.4% | [4] 1.58% | [6] -62.9% | [7] -84.5%
